Data taken from PubChem BioAssay (NCATS).
Results filed as inconclusive are left out. Activity calls are given as the source filed them. The call rests on the fitted dose curve; in most records, active means well fitted inhibition curve with a large enough effect; inconclusive means small, poorly fitted or top-dose-only effect; inactive means flat fitted curve, though single readings scatter.

Legend:
Experiment in all cases: qHTS profiling for inhibitors of Plasmodium falciparum proliferation (AID 504749); further: nearly all actives have a fitted effect of over 60% in size
Conditions in all cases: P. falciparum in erythrocytes, SYBR Green DNA, 72 h; series mostly up to 28.7 µM
[1] = system: DIV30
In short: (§1)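 Fluorescence of SYBR Green-bound parasite DNA, read at 485/535 nm, served as the growth measure. Infected erythrocytes were cultured with compound 72 h; artemisinin (0.29 uM) and DMSO wells defined the normalization range.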

[2] = system: Dd2
In short: as §1

[3] = system: ECU
In short: as §1

[4] = system: FAB9
In short: as §1

[5] = system: GB4
In short: as §1

[6] = system: HB3
In short: as §1

[7] = system: ICS
In short: as §1

[8] = system: JCK
In short: as §1

[9] = system: N140
In short: as §1

[10] = system: P93_24
In short: as §1

[11] = system: P94_40
In short: as §1

[12] = system: PAD
In short: as §1

[13] = system: PC15
In short: as §1

[14] = system: PC26
In short: as §1

[15] = system: PC49
In short: as §1

[16] = system: SC27B
In short: as §1

[17] = system: TAB109
In short: as §1

[18] = system: TAB113
In short: as §1

[19] = system: TAB165
In short: as §1

[20] = system: W2
In short: as §1

Measured: Potency
Potency means the concentration at half of the fitted maximal effect.

NC(Cc1ccc(Cl)cc1)C(=O)O (stereo not drawn)
inactive: all assays above

CCN(CC)CC(=O)Nc1c(C)cccc1C
inactive: all assays above

Cc1nc2c([nH]1)c(=O)n(C)c(=O)n2Cc1ccco1
inactive: all assays above

CCN(CC)CCCN(c1ccccc1)C1Cc2ccccc2C1
active: [1] 8.49 µM | [2] 3.98 µM | [3] 3.98 µM | [4] 5.62 µM | [5] 6.01 µM | [6] 11.2 µM | [7] 3.55 µM | [8] 11.2 µM | [9] 5.01 µM | [10] 4.47 µM | [11] 5.01 µM | [12] 4.47 µM | [13] 4.47 µM | [14] 7.57 µM | [15] 3.98 µM | [16] 7.94 µM | [17] 3.55 µM | [18] 3.98 µM | [19] 3.98 µM | [20] 601 nM

CCCCNC(=O)NS(=O)(=O)c1ccc(C)cc1
inactive: all assays above

C[N+](C)(C)CCCCCCCCCC[N+](C)(C)C
active: [1] 4.26 µM | [2] 3.16 µM | [3] 10 µM | [4] 5.01 µM | [5] 3.01 µM | [6] 1.58 µM | [7] 2.24 µM | [8] 11.2 µM | [9] 2.82 µM | [10] 2.51 µM | [11] 2.51 µM | [12] 2.24 µM | [13] 8.91 µM | [14] 6.01 µM | [15] 3.98 µM | [16] 3.98 µM | [17] 3.55 µM | [18] 2.82 µM | [19] 3.16 µM | [20] 4780 nM

CC[N+](C)(C)c1cccc(O)c1
inactive: all assays above

CC(=O)[C@@]1(O)CC[C@H]2[C@@H]3CCC4=CC(=O)CC[C@]4(C)[C@H]3CC[C@@]21C
inactive: all assays above

CCNC(=O)N1CCN(CCCC(c2ccc(F)cc2)c2ccc(F)cc2)CC1
active: [1] 6.75 µM | [2] 2 µM | [3] 2.51 µM | [4] 3.98 µM | [5] 10.7 µM | [6] 4.47 µM | [7] 2.82 µM | [8] 10 µM | [9] 2.82 µM | [10] 2 µM | [11] 2.82 µM | [12] 3.55 µM | [13] 3.55 µM | [14] 4.78 µM | [15] 0.891 µM | [16] 2 µM | [17] 2.24 µM | [18] 2.24 µM | [19] 2 µM | [20] 953 nM

NC/C=C/C(=O)O
inactive: all assays above

CC(=O)Nc1nnc(S(N)(=O)=O)s1
inactive: all assays above

Nc1ncn([C@@H]2O[C@H](CO)[C@@H](O)[C@H]2O)c(=O)n1
inactive: all assays above

Nc1nc(N)c2nc(-c3ccccc3)c(N)nc2n1
active: [3] 2.82 µM | [4] 3.16 µM | [5] 1.35 µM
not listed: [20]
inactive: all other assays above

O=C(O)CCCCCCCC(=O)O
inactive: all assays above

NCCCNCCSP(=O)(O)O
inactive: all assays above

CCCN(CCC)CCc1cccc2c1CC(=O)N2
inactive: all assays above

Cc1ccc(Cl)c(Nc2ccccc2C(=O)O)c1Cl
inactive: all assays above

O=C(CCNNC(=O)c1ccncc1)NCc1ccccc1
not listed: [20]
inactive: all other assays above

c1cnc(N2CCN(Cc3ccc4c(c3)OCO4)CC2)nc1
inactive: all assays above

CN=C(NC#N)NCCSCc1nc[nH]c1C
inactive: all assays above

C#CCN(C)CCCOc1ccc(Cl)cc1Cl
not listed: [20]
inactive: all other assays above

C[N+](C)(C)CCOC(=O)CCC(=O)OCC[N+](C)(C)C
inactive: all assays above

NS(=O)(=O)c1cc2c(cc1Cl)NC(C1CC3C=CC1C3)NS2(=O)=O (stereo not drawn)
not listed: [20]
inactive: all other assays above

CCCCCN(CCCCC)C(=O)C(CCC(=O)O)NC(=O)c1ccc(Cl)c(Cl)c1 (stereo not drawn)
inactive: all assays above

NC(=O)c1cn(Cc2c(F)cccc2F)nn1
inactive: all assays above

COc1ccc([C@@H]2Sc3ccccc3N(CCN(C)C)C(=O)[C@@H]2OC(C)=O)cc1
active: [8] 10 µM
not listed: [20]
inactive: all other assays above

CC(=O)Oc1cc(C(C)C)c(OCCN(C)C)cc1C
inactive: all assays above

Nc1c2c(nc3ccccc13)CCCC2O (stereo not drawn)
inactive: all assays above

O=C(O)CP(=O)(O)O
not listed: [20]
inactive: all other assays above

CCN1CCc2nc(N)oc2CC1
inactive: all assays above

NC(=O)c1ncn([C@@H]2O[C@H](CO)[C@@H](O)[C@H]2O)c1O
inactive: all assays above

CN1CCN(CC(=O)N2c3ccccc3C(=O)Nc3cccnc32)CC1
inactive: all assays above

COCC(=O)O[C@]1(CCN(C)CCCc2nc3ccccc3[nH]2)CCc2cc(F)ccc2[C@@H]1C(C)C
active: [1] 3.38 µM | [2] 0.224 µM | [3] 4.47 µM | [4] 10 µM | [5] 0.151 µM | [6] 7.94 µM | [7] 1.78 µM | [8] 7.94 µM | [9] 0.562 µM | [10] 1.58 µM | [11] 2.82 µM | [12] 3.55 µM | [13] 4.47 µM | [14] 3.38 µM | [15] 1.12 µM | [16] 1.78 µM | [17] 2.24 µM | [18] 2 µM | [19] 2 µM | [20] 120 nM

CN(C)C(=O)Oc1ccc[n+](C)c1
inactive: all assays above

CN(C)C(=O)Oc1cccc([N+](C)(C)C)c1
inactive: all assays above

CSc1ccc(C(=O)c2[nH]c(=O)[nH]c2C)cc1
inactive: all assays above

C[C@H](CS)C(=O)N1CCC[C@H]1C(=O)O
inactive: all assays above

CCn1ccnc1CC1COc2ccccc2O1 (stereo not drawn)
not listed: [20]
inactive: all other assays above

CCN(CC)CCNC(=O)c1ccc(NC(C)=O)cc1
inactive: all assays above

CC(=O)OCC1=C(C(=O)O)N2C(=O)[C@@H](NC(=O)Cc3cccs3)[C@H]2SC1
inactive: all assays above

O=C(O)CN(CCN(CC(=O)O)CC(=O)O)CCN(CC(=O)O)CC(=O)O
not listed: [5]
inactive: all other assays above

CCN1CCC[C@H]1CNC(=O)c1c(O)c(Cl)cc(Cl)c1OC
inactive: all assays above

CCCCNc1ccc(C(=O)OCCN(C)C)cc1
not listed: [13] | [14] | [15]
inactive: all other assays above

CCOC(=O)C1=C(C)NC(C)=C(C(=O)OC)C1c1cccc(Cl)c1Cl (stereo not drawn)
not listed: [7] | [14] | [16] | [19] | [20]
inactive: all other assays above

Cc1nnc(SCC2=C(C(=O)O)N3C(=O)[C@@H](NC(=O)Cn4cnnn4)[C@H]3SC2)s1
inactive: all assays above

C[C@]12CCC(=O)C=C1CC[C@@H]1[C@@H]2CC[C@@]2(C)[C@H]1CC[C@]2(O)C(=O)CO
not listed: [7] | [14]
inactive: all other assays above

CN1CCN(C2=Nc3ccccc3Oc3ccc(Cl)cc32)CC1
not listed: [5] | [7] | [14] | [20]
inactive: all other assays above

OCCN1CCN(CC/C=C2/c3ccccc3Sc3ccc(C(F)(F)F)cc32)CC1
active: [1] 8.49 µM | [2] 7.94 µM | [3] 12.6 µM | [5] 6.75 µM | [6] 6.31 µM | [7] 6.31 µM | [9] 11.2 µM | [10] 10 µM | [11] 10 µM | [12] 10 µM | [13] 12.6 µM | [14] 6.75 µM | [16] 10 µM | [17] 8.91 µM | [18] 11.2 µM | [19] 10 µM | [20] 1900 nM

CCCCOCCOCCOCc1cc2c(cc1CCC)OCO2
inactive: all assays above

CC(C)NNC(=O)c1ccncc1
not listed: [9] | [17]
inactive: all other assays above

CCOC(=O)c1cnc2c(cnn2CC)c1NN=C(C)C
not listed: [7] | [11] | [20]
inactive: all other assays above

CC(C(=O)O)c1ccc(CC2CCCC2=O)cc1 (stereo not drawn)
inactive: all assays above

NC1=NCC2c3ccccc3Cc3ccccc3N12 (stereo not drawn)
not listed: [5] | [7]
inactive: all other assays above

CCN(Cc1ccncc1)C(=O)C(CO)c1ccccc1 (stereo not drawn)
inactive: all assays above
